# Data reported in PubChem BioAssay (EPA / NIEHS).
# Active and inactive are the calls of the source. The calls were made as follows: active = hit-call score of the fitted dose curve at least 0.9, where 1 is the maximum; inactive = score below 0.9.
# How the values were obtained:
# Conditions in all cases: mRNA level, 48 h; actives raise or lower the signal
# [1] = read-out: Cytochrome P450 3A7 (Homo sapiens) (UniProt P24462); assay: LTEA_HepaRG_CYP3A7: Life Technologies and Expression Analysis (LTEA) Assay for CYP3A7 using HepaRG (AID 2283492)
# Outline: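 CYP3A7 transcript levels were read by TaqMan qRT-PCR on Fluidigm arrays after 48 h chemical exposure of human HepaRG cells, with housekeeping-gene normalisation. Eight half-log concentrations up to 100 uM in 0.5% DMSO were tested in duplicate.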
# CYP3A5 (gene 1577) = assay: LTEA_HepaRG_CYP3A5: Life Technologies and Expression Analysis (LTEA) Assay for CYP3A5 using HepaRG (AID 2283493)
# Outline: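 Differentiated HepaRG cells in serum-free induction medium were dosed 48 h with test chemicals (8-point half-log series, top 100 uM, 0.5% DMSO, duplicate). CYP3A5 mRNA measured by qRT-PCR, normalized to ACTB, GAPDH, POLR2A; bidirectional fit versus DMSO.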
# [2] = read-out: Fatty Acid-Binding Protein 1 (FABP1), FABP1 (gene 2168); assay: LTEA_HepaRG_FABP1: Life Technologies and Expression Analysis (LTEA) Assay for Fatty Acid-Binding Protein 1 (FABP1) using HepaRG (AID 2283494)
# Outline: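 Differentiated human HepaRG cells were exposed in duplicate for 48 h in serum-free induction medium to 8-point half-log concentration series topping at 100 uM in 0.5% DMSO. FABP1 mRNA measured by TaqMan qRT-PCR, normalized to ACTB/GAPDH/POLR2A; bidirectional fit versus DMSO.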
# [3] = read-out: Cytochrome P450 4A22 (Homo sapiens) (UniProt Q5TCH4); assay: LTEA_HepaRG_CYP4A22: Life Technologies and Expression Analysis (LTEA) Assay for Cytochrome P450 4A22 (CYP4A22) using HepaRG (AID 2283495)
# Outline: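 HepaRG, 48 h post-plating -> serum-free induction medium; dosed 48 h, duplicate, 8 conc. (100 uM top, half-log), 0.5% DMSO. Readout: CYP4A22 mRNA by qRT-PCR, ACTB/GAPDH/POLR2A normalization; gain/loss fit relative to DMSO.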
# [4] = read-out: Cytochrome P450 7A1 (Homo sapiens) (UniProt P22680); assay: LTEA_HepaRG_CYP7A1: Life Technologies and Expression Analysis (LTEA) Assay for Cytochrome P450 7A1 (CYP7A1) using HepaRG (AID 2283496)
# Outline: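 Gene expression endpoint in human HepaRG liver cells treated for 48 h with test chemicals (up to 100 uM, 0.5% DMSO). Values come from bidirectional concentration-response fitting versus DMSO.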
# [5] = read-out: Glutathione S-Transferase (GSTA2), GSTA2 (gene 2939); assay: LTEA_HepaRG_GSTA2: Life Technologies and Expression Analysis (LTEA) Assay for Glutathione S-Transferase (GSTA2) using HepaRG (AID 2283497)
# Outline: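 Human HepaRG cells, plated 48 h, then exposed in serum-free induction medium for 48 h to eight half-log concentrations up to 100 uM in 0.5% DMSO, duplicate. GSTA2 mRNA by qRT-PCR, normalized to ACTB/GAPDH/POLR2A; bidirectional fit versus DMSO.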
# [6] = read-out: Glutamate-cysteine ligase catalytic (GCLC), GCLC (gene 2729); assay: LTEA_HepaRG_GCLC: Life Technologies and Expression Analysis (LTEA) Assay for Glutamate-cysteine ligase catalytic (GCLC) using HepaRG (AID 2283498)
# Outline: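 Differentiated human HepaRG cells, plated 48 h then switched to serum-free induction medium, were exposed in duplicate for 48 h to 8 half-log concentrations topping at 100 uM in 0.5% DMSO. GCLC mRNA was quantified by qRT-PCR against ACTB, GAPDH and POLR2A.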
# [7] = read-out: growth arrest and DNA damage 45 (GADD45G), GADD45G (gene 10912); assay: LTEA_HepaRG_GADD45G: Life Technologies and Expression Analysis (LTEA) Assay for growth arrest and DNA damage 45 (GADD45G) using HepaRG (AID 2283499)
# Outline: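 HepaRG, 48 h exposure, top 100 uM, half-log 8-point series, 0.5% DMSO vehicle, duplicates. Readout: GADD45G transcript by qRT-PCR (Fluidigm array), housekeeping-normalised (ACTB/GAPDH/POLR2A). Bidirectional curve fit vs DMSO baseline.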
# [8] = read-out: Glutamate-cysteine ligase regulatory (GCLM), GCLM (gene 2730); assay: LTEA_HepaRG_GCLM: Life Technologies and Expression Analysis (LTEA) Assay for Glutamate-cysteine ligase regulatory (GCLM) using HepaRG (AID 2283500)
# Outline: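 Differentiated human HepaRG cells exposed 48 h in serum-free induction medium to 8-point half-log concentrations (top 100 uM, 0.5% DMSO), in duplicate. GCLM mRNA quantified by qRT-PCR, normalized to ACTB, GAPDH, POLR2A; bidirectional fitting versus DMSO.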
# [9] = read-out: Glutathione S-transferase M3 (GSTM3), GSTM3 (gene 2947); assay: LTEA_HepaRG_GSTM3: Life Technologies and Expression Analysis (LTEA) Assay for Glutathione S-transferase M3 (GSTM3) using HepaRG (AID 2283501)
# Outline: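 qRT-PCR read-out of GSTM3 transcript, normalized to three housekeeping genes, from human HepaRG cells after 48 h chemical exposure. Eight-point half-log series, top 100 uM, 0.5% DMSO vehicle; gain or loss fitted relative to DMSO baseline.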
# Cytochrome P450 3A7 (Homo sapiens), sequence (P24462 whole entry, looked up): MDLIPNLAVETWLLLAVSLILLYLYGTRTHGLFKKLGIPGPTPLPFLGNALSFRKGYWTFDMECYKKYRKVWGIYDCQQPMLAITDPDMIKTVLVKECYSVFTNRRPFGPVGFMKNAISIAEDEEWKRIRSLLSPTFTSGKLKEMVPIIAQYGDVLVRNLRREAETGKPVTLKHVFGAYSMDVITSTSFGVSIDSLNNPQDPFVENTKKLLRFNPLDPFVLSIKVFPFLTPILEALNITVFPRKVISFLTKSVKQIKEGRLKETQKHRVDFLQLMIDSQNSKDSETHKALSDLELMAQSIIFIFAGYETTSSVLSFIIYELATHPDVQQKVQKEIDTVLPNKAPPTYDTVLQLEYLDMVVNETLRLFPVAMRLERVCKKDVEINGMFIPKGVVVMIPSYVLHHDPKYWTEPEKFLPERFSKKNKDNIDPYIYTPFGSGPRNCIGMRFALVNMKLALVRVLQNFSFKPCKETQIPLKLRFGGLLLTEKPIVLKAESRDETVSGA
Structure (SMILES),outcome [1],outcome (CYP3A5 (gene 1577)),outcome [2],outcome [3],outcome [4],outcome [5],outcome [6],outcome [7],outcome [8],outcome [9],AC50 [1],AC50 [2],AC50 [3],AC50 [4],AC50 [5],AC50 [6],AC50 [8],AC50 (CYP3A5 (gene 1577)),AC50 [7]
O=C1O[C@H]([C@@H](O)CO)C(O)=C1O,inactive,inactive,inactive,inactive,inactive,inactive,inactive,inactive,inactive,inactive,,,,,,,,,
CCCCCc1ccc(N)cc1,inactive,inactive,inactive,inactive,inactive,inactive,inactive,inactive,inactive,inactive,,,,,,,,,
CCN(Cc1cccnc1)C(=O)c1cccc(Cl)c1[C@]1(C)C(=O)N(Cc2ccc(OC)cc2OC)c2ccc(Cl)cc21,,inactive,,,,,,inactive,,inactive,24.1 µM (active),22.3 µM (active),14.4 µM (active),22.3 µM (active),25.8 µM (active),22.4 µM (active),20.1 µM (active),,
CN1C(=O)N(c2ccccc2Br)Cc2cnc(Nc3ccc4c(c3)OCC(CO)O4)nc21 (stereo not given),,,,,,,,,inactive,inactive,50 µM (active),58.8 µM (active),50 µM (active),72.8 µM (active),78 µM (active),65.8 µM (active),,82.1 µM (active),66.6 µM (active)
O=CCCCC=O,inactive,inactive,inactive,inactive,inactive,inactive,inactive,inactive,,inactive,,,,,,,,,
Cc1ccc2oc(CN(Cc3ccccc3)C(=O)Nc3c(F)cc(F)cc3F)c(-c3ccc(Cl)cc3)c2c1,,inactive,,,,,inactive,,,inactive,11.1 µM (active),13 µM (active),44.2 µM (active),5.31 µM (active),44.2 µM (active),,,,77.2 µM (active)
CC/C(=C(/CC)c1ccc(O)cc1)c1ccc(O)cc1,inactive,,,inactive,,inactive,,,,inactive,,94.1 µM (active),,84.8 µM (active),,78.7 µM (active),,50 µM (active),71.7 µM (active)
O=C(O)c1ccccc1C(=O)OCc1ccccc1,inactive,inactive,,,inactive,inactive,inactive,,,inactive,,28.1 µM (active),23.4 µM (active),,,,,,5.56 µM (active)
CCCCCCCCCCCO,inactive,inactive,inactive,inactive,inactive,inactive,inactive,inactive,inactive,inactive,,,,,,,,,
Oc1ccc2ccccc2c1,inactive,inactive,inactive,inactive,inactive,inactive,inactive,inactive,inactive,inactive,,,,,,,,,
Cc1cc2c(cc1C(F)(F)F)N(C(=O)Nc1ccc(Oc3cccnc3C)nc1)CC2,inactive,,,,,,,inactive,inactive,inactive,,11.6 µM (active),29.6 µM (active),46 µM (active),26 µM (active),60.7 µM (active),,73.1 µM (active),
Cc1c2ccccc2c(C)c2c1ccc1ccccc12,,,,,,,inactive,inactive,,inactive,30.3 µM (active),50 µM (active),51.9 µM (active),65.9 µM (active),39.4 µM (active),,50 µM (active),11.9 µM (active),
CC[C@H](NC(=O)c1cc(F)ccc1NS(=O)(=O)c1cccc2cccnc12)c1ccccc1,inactive,inactive,,,,,,inactive,inactive,inactive,,32.3 µM (active),22.8 µM (active),33.8 µM (active),80 µM (active),47.8 µM (active),,,
CC(O)CC(C)(C)O (stereo not given),inactive,inactive,inactive,inactive,inactive,inactive,inactive,inactive,,inactive,,,,,,,,,
Cc1ccc(C(C)C)cc1,inactive,inactive,inactive,inactive,inactive,inactive,inactive,inactive,inactive,inactive,,,,,,,,,
Clc1ccccc1C(c1ccccc1)(c1ccccc1)n1ccnc1,inactive,inactive,,,,,,,,inactive,,18.1 µM (active),15.7 µM (active),28.5 µM (active),50 µM (active),63 µM (active),24.2 µM (active),,28 µM (active)
O=C(OCCCCCCOC(=O)c1ccccc1)c1ccccc1,inactive,inactive,inactive,inactive,inactive,inactive,inactive,inactive,inactive,inactive,,,,,,,,,
O=c1[nH]sc2ccccc12,inactive,inactive,inactive,inactive,inactive,inactive,inactive,inactive,inactive,inactive,,,,,,,,,
